RGS16-Gao HTS: regulators of human RGS16-Galphao interaction; bead-based flow cytometry RGS16-Galphao binding, fluorescence; actives lie on both sides; O15492+P09471; 220,000 tested, 0.38% active; binding response (% of control), % at 10 µM; AID 1441;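 further: Galphao activated by GDP with aluminum fluoride before binding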
Target sequence (O15492 whole entry, looked up): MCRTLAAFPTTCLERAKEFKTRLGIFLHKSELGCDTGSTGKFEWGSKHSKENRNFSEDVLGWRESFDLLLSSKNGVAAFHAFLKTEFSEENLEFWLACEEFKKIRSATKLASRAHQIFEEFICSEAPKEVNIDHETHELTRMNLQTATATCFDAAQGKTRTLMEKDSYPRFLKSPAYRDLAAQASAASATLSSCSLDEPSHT
Target sequence (P09471 whole entry, looked up): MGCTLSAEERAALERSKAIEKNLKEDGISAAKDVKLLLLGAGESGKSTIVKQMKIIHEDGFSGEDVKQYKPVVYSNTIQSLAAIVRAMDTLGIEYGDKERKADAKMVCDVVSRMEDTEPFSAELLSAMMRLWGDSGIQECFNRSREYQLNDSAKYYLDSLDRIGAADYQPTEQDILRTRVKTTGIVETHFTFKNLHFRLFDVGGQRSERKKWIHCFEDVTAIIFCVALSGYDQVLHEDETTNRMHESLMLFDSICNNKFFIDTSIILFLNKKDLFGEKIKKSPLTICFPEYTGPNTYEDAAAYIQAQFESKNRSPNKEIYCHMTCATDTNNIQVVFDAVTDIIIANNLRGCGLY
RGS8-Gao reg: modulates binding of RGS8 to human Galphao; 220,000 tested, 0.34% active; multiplexed bead flow cytometry; actives lie on both sides; P09471; response (percent of control binding), % at 10 µM; AID 1423; in the data active means response below about 60% or above about 140%; inactive means in between;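 further: Galphao activated as the GDP aluminium fluoride complex binding bead-coupled RGS8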
Target sequence (P09471 whole entry, looked up): as above
RGS7-Gao reg: human RGS7-Galphao interaction regulation; P09471; Multiplexed bead flow cytometry, RGS7-Galphao binding; actives lie on both sides; binding response (% of control), % at 10 µM; 220,000 tested, 0.35% active; in the data active means binding response below about 49% or above about 150%; inconclusive means no clear call, values can overlap the other calls; inactive means in between;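 further: fluorescent Galphao held in activated GDP-AlF4 state binding bead-coupled RGS7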
Avidin bead fluor: compound fluoresces at 488/530 nm on avidin beads. AID 1775. fluorescence (KMESF) at 10 µM. compound fluorescence 488/530 nm, flow cytometry; hits give high values. 220,000 tested, 0.38% active; in the data active means fluorescence above about 47
RGS4-Gao reg: human RGS4-Galphao interaction regulation | binding response (% of control), % at 10 µM | Multiplexed bead flow cytometry, RGS4-Galphao binding; actives lie on both sides | 220,000 tested, 0.33% active | P09471 | AID 1415; in the data active means binding response below about 49% or above about 150%; inactive means in between;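 further: fluorescent Galphao activated with aluminum fluoride binding bead-coupled RGS4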
GSH fluor: compound fluoresces at 488/530 nm on GSH beads; fluorescence (KMESF) at 10 µM; 190,000 tested, 0.25% active; GSH beads flow cytometry, compound fluorescence 488/530 nm; hits give high values; in the data active means fluorescence above about 89;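 further: glutathione beads carrying GST-tagged Bcl family fusion proteins plus one bare bead set; values are compound well signal with DMSO vehicle wells as background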
RGS-Gao: RGS4-Galphao interaction regulator (human); AID 1504; RGS4–Galpha-o binding response, % at 10 µM; multiplexed bead flow cytometry, RGS–Galpha-o binding; shares compounds with RGS16-Gao HTS; 1,600 tested, 99% active;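 further: fluorescently labeled Galpha-o bound to GDP with aluminium fluoride binding biotinylated RGS beads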
Biotin-avidin: biotin-avidin bead binding disruption counter-screen; shares compounds with RGS16-Gao HTS; streptavidin beads, fluorescein-biotin binding, flow cytometry; inhibition, % at 10 µM; 1,700 tested, under 10 active; AID 1783;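 active means inhibition above 50%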;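 further: median green fluorescence of gated singlet beads compared with DMSO control wells; 0% = DMSO wells and 100% = complete loss of bead fluorescence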
RGS8-Gao confirm: confirmation of regulators of human RGS8-Galphao interaction; shares compounds with RGS16-Gao HTS; bead-based flow cytometry RGS8-Galphao binding, fluorescence; actives lie on both sides; binding response (% of control), % at 10 µM; 1,700 tested, 3% active; AID 1836; in the data active means binding response below about 72% or above about 130%; inactive means in between;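 further: Galphao activated as GDP AlF4 complex before binding bead RGS8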
RGS7-Gao single: RGS7-Galphao interaction regulation, single point confirmation; bead-based flow cytometry RGS7-Galphao binding; actives lie on both sides; shares compounds with RGS16-Gao HTS; response (percent of control binding), % at 10 µM; AID 1837; 1,700 tested, 7.8% active; in the data active means response below about 75% or above about 130%; inactive means in between;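 further: fluorescent Galphao activated with GDP and aluminum fluoride binding bead-coupled RGS7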
RGS16-Gao conf: RGS16-Galphao interaction regulation, single point confirmation; shares compounds with RGS16-Gao HTS; bead-based flow cytometry, RGS16-Galphao binding; actives lie on both sides; response (% of control binding), % at 10 µM; 1,700 tested, 4% active; in the data active means response below about 74% or above about 130%; inactive means in between;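 further: Galphao activated as the GDP aluminium fluoride complex binding bead-coupled RGS16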
RGS4-Gao confirm: confirmation of regulators of human RGS4-Galphao interaction; binding response (% of control), % at 10 µM; 1,700 tested, 4% active; AID 1840; RGS4-Galphao binding, multiplexed bead flow cytometry; actives lie on both sides; shares compounds with RGS16-Gao HTS; in the data active means binding response below about 74% or above about 130%; inactive means in between
RGS19-Gao single: confirmation of regulators of human RGS19-Galphao interaction | shares compounds with RGS16-Gao HTS | bead-based flow cytometry RGS19-Galphao binding; actives lie on both sides | response (percent of control binding), % at 10 µM | 1,700 tested, 5% active; in the data active means response below about 50% or above about 160%; inactive means in between;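 further: 100% = no compound control and 0% = blank background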
Active calls of the source: *; [ ] = dose if it differs, or a comment. In the library only some 1.2% were active in any assay of this set; here they are far more common. Unless noted, how the calls were made is not given here.

What do the screens show for `CCN1C(=O)S/C(=C/c2cn(C)c3ccccc23)C1=O`?
RGS16-Gao HTS: 99.8; RGS8-Gao reg: 98.3; RGS7-Gao reg: 98.0; Avidin bead fluor: 12; RGS4-Gao reg: 101.0; GSH fluor: 4

What do the screens show for `Cc1nn(-c2ccccc2)c(C)c1/C=N/NC(=O)CSc1nnc(SCc2ccc(Cl)cc2)s1`?
RGS16-Gao HTS: 104.5; RGS8-Gao reg: 101.4; RGS7-Gao reg: 156.9*[activator]; Avidin bead fluor: 68*; RGS4-Gao reg: 108.1; GSH fluor: 11; RGS-Gao: 108.1*; Biotin-avidin: 0.4; RGS8-Gao confirm: 96.8; RGS7-Gao single: 91.8; RGS16-Gao conf: 85.2; RGS4-Gao confirm: 92.5; RGS19-Gao single: 58.1

Results for COCCCNC(=O)c1ccc(-c2csc(C)n2)cc1 ?
RGS16-Gao HTS: 100.1; RGS8-Gao reg: 101.7; RGS7-Gao reg: 110.3; Avidin bead fluor: 15; RGS4-Gao reg: 101.8; GSH fluor: 11

Results for COc1cc(CC(NC(C)=O)C(=O)NC2CCN(C(=O)c3cc(OC)c(OC)c(OC)c3)CC2)cc(OC)c1 (stereo unspecified) ?
RGS16-Gao HTS: 283.9; RGS8-Gao reg: 140.8*[activator]; RGS7-Gao reg: 119.4; Avidin bead fluor: 10; RGS4-Gao reg: 110.0; GSH fluor: 11; RGS-Gao: 110.0*; Biotin-avidin: -1.3; RGS8-Gao confirm: 101.6; RGS7-Gao single: 105.2; RGS16-Gao conf: 103.5; RGS4-Gao confirm: 104.1; RGS19-Gao single: 102.3

What do the screens show for `Cc1nc(N2CCN(c3ccccc3)CC2)[nH]c(=O)c1CCC(C)C`?
RGS16-Gao HTS: 96.4; RGS8-Gao reg: 101.3; RGS7-Gao reg: inconclusive; Avidin bead fluor: 11; RGS4-Gao reg: 99.8; GSH fluor: 15

Results for Cc1nn(-c2ccccc2)c(C)c1NC(=O)c1cccs1 ?
RGS16-Gao HTS: -7.9*; RGS8-Gao reg: 80.2; RGS7-Gao reg: 88.1; Avidin bead fluor: 9; RGS4-Gao reg: 82.2; GSH fluor: 10; RGS-Gao: 82.2*; Biotin-avidin: 0.1; RGS8-Gao confirm: 101.1; RGS7-Gao single: 103.0; RGS16-Gao conf: 100.0; RGS4-Gao confirm: 102.7; RGS19-Gao single: 100.7

How did CC1=NOC(=O)/C1=C/c1ccc(N(C)C)cc1 do in these assays?
RGS16-Gao HTS: 99.6; RGS8-Gao reg: 99.6; RGS7-Gao reg: 101.8; Avidin bead fluor: 13; RGS4-Gao reg: 101.5; GSH fluor: 34

Results for NC(=O)COC(=O)CSc1cccc2cccc(Cl)c12 ?
RGS16-Gao HTS: 98.0; RGS8-Gao reg: 100.2; RGS7-Gao reg: inconclusive; Avidin bead fluor: 12; RGS4-Gao reg: 101.1; GSH fluor: 9

What do the screens show for `Cc1cc(NC(=O)CSc2nnc(-c3ccco3)o2)no1`?
RGS8-Gao reg: 102.1; RGS7-Gao reg: 95.6; RGS4-Gao reg: 100.2; GSH fluor: 44; Biotin-avidin: 3.5; RGS8-Gao confirm: 94.6; RGS7-Gao single: 80.3; RGS16-Gao conf: 89.5; RGS4-Gao confirm: 86.0; RGS19-Gao single: 71.1

What do the screens show for `Cc1cc(C(=O)CSc2nc3ccccc3c(=O)[nH]2)c(C)n1C`?
RGS16-Gao HTS: 11.1*; RGS8-Gao reg: 10.3*; RGS7-Gao reg: 8.0*; Avidin bead fluor: -1; RGS4-Gao reg: 18.4*; GSH fluor: 24; Biotin-avidin: 0.0; RGS8-Gao confirm: 103.7; RGS7-Gao single: 102.3; RGS16-Gao conf: 103.6; RGS4-Gao confirm: 101.6; RGS19-Gao single: 98.2

How did CN(C)c1ccc(Cl)cc1N do in these assays?
RGS16-Gao HTS: 101.7; RGS8-Gao reg: 96.5; RGS7-Gao reg: 91.2; Avidin bead fluor: 13; RGS4-Gao reg: 97.4; GSH fluor: 23

Results for O=C(CN1CCN(c2ccccn2)CC1)Nc1ccc(Oc2ccccc2)cc1 ?
RGS16-Gao HTS: 106.6; RGS8-Gao reg: 104.1; RGS7-Gao reg: 97.9; Avidin bead fluor: 13; RGS4-Gao reg: 103.9; GSH fluor: 18

Results for COC(=O)c1c(-c2ccc(C(C)(C)C)cc2)csc1NC(=O)C1C2CCC(O2)C1C(=O)O (stereo unspecified) ?
RGS16-Gao HTS: 5.6*; RGS8-Gao reg: 75.3; RGS7-Gao reg: 125.2; Avidin bead fluor: 3; RGS4-Gao reg: 93.6; GSH fluor: 10; RGS-Gao: 93.6*; Biotin-avidin: 2.8; RGS8-Gao confirm: 83.7; RGS7-Gao single: 135.2*[activator]; RGS16-Gao conf: 73.3*; RGS4-Gao confirm: 96.4; RGS19-Gao single: 75.7

Results for CCN(CC)S(=O)(=O)c1ccc(NC2CCCc3ccccc32)nc1 (stereo unspecified) ?
RGS16-Gao HTS: 101.2; RGS8-Gao reg: 101.8; RGS7-Gao reg: 99.7; Avidin bead fluor: 35; RGS4-Gao reg: 100.6; GSH fluor: 25

How did Cc1c(NC(=O)COC(=O)COc2ccc(Nc3ccccc3)cc2)c(=O)n(-c2ccccc2)n1C do in these assays?
RGS16-Gao HTS: 141.9; RGS8-Gao reg: 140.4*[activator]; RGS7-Gao reg: 155.1*[activator]; Avidin bead fluor: 11; RGS4-Gao reg: 142.6; GSH fluor: 14; RGS-Gao: 142.6*

What do the screens show for `COc1ccc(OC)c(/C=C2\SC(=S)N(Cc3cccnc3)C2=O)c1`?
RGS16-Gao HTS: 14.5*; RGS8-Gao reg: 83.5; RGS7-Gao reg: 88.0; Avidin bead fluor: 5; RGS4-Gao reg: 88.9; GSH fluor: 9; RGS-Gao: 88.9*; Biotin-avidin: -0.6; RGS8-Gao confirm: 108.1; RGS7-Gao single: 112.0; RGS16-Gao conf: 103.1; RGS4-Gao confirm: 103.3; RGS19-Gao single: 105.0

What do the screens show for `O=C(/C=C/c1ccc(Br)o1)OCc1ccccc1`?
GSH fluor: 31; Biotin-avidin: 1.6; RGS8-Gao confirm: 102.7; RGS7-Gao single: 107.2; RGS16-Gao conf: 110.3; RGS4-Gao confirm: 105.3; RGS19-Gao single: 102.5

Compound activity from PubChem BioAssay.
